Assays:
Assay in all cases: DAPPL (digital affinity profiling via proximity ligation, sequencing); 10 mM Tris-HCl pH 7.5, 50 mM NaCl, 1 mM DTT, 4% glycerol, room temperature, 30 min; GST-TFs on glutathione beads, 16-mer random dsDNA library, 0.1% formaldehyde crosslink after washing; high values mean tight binding
FEV = target: T1, FEV (Homo sapiens, UniProt Q99581 1-238); conditions: protein: recombinant; tags: N-terminal GST; dsDNA, one strand shown
T1 sequence: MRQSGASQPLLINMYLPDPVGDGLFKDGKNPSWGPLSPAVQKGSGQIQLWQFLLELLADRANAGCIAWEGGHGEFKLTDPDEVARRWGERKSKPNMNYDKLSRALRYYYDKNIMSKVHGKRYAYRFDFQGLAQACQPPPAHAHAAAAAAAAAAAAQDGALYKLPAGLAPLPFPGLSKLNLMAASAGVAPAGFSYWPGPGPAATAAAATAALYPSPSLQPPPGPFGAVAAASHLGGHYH
Outline: (§1)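 Human transcription factors were made in yeast as GST fusions, captured on glutathione beads and barcoded with DNA. With a tag-only sample included, the pool was incubated with 200 nmole of a random double-stranded 16-mer DNA library in Tris/NaCl/DTT/glycerol buffer at room temperature for 30 min, then crosslinked with 0.1% formaldehyde after washing, ligated by proximity, amplified and sequenced. For binding signal, each hexamer's read frequency for a factor is divided by its frequency for the tag-only sample.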

ETV5 = ETV5 (Homo sapiens, UniProt P41161 1-510); conditions: protein: recombinant; tags: N-terminal GST; dsDNA, one strand shown
Chain of ETV5 (P41161 whole entry): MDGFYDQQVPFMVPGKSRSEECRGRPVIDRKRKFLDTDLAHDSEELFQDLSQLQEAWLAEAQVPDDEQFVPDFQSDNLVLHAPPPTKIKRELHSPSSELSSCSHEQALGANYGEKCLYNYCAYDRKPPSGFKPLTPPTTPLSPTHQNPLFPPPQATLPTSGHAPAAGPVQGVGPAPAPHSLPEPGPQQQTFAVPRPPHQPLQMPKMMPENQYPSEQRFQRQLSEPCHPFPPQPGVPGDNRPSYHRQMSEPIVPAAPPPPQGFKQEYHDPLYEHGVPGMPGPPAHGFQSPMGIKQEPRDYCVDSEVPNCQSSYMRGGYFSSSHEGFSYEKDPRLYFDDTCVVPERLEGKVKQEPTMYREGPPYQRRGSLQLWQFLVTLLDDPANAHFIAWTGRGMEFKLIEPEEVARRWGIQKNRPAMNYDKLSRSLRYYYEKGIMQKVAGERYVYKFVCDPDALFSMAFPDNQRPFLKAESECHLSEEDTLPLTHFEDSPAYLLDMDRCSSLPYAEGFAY
Outline: as §1

HSF1 = HSF1 (Homo sapiens, UniProt Q00613 1-529); conditions: protein: recombinant; tags: N-terminal GST; chain copies: 3; dsDNA, one strand shown
Chain of HSF1 (Q00613 whole entry): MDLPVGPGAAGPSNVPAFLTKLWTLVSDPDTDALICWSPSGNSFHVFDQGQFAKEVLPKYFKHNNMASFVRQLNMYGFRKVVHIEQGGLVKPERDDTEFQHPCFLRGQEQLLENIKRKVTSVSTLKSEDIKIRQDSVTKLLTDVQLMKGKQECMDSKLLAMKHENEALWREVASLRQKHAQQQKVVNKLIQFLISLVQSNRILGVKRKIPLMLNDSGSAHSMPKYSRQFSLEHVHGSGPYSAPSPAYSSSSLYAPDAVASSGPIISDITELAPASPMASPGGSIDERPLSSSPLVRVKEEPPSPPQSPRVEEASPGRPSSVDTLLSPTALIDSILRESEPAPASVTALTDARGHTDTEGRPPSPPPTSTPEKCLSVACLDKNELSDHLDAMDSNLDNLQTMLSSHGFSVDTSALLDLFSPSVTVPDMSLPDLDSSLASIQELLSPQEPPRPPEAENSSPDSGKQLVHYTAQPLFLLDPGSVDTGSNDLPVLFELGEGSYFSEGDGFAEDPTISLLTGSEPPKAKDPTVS
Outline: as §1

SPIC = target: T2, SPIC (Homo sapiens, UniProt Q8N5J4 1-248); conditions: protein: recombinant; tags: N-terminal GST; dsDNA, one strand shown
T2 sequence: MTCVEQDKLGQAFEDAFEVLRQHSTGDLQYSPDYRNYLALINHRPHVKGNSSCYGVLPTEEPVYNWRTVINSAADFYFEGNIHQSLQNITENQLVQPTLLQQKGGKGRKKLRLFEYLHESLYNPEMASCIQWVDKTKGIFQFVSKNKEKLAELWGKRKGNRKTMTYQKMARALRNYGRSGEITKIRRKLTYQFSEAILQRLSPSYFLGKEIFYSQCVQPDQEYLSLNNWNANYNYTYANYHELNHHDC
Outline: as §1

ELF4 = ELF4 (Homo sapiens, UniProt Q99607 1-663); conditions: protein: recombinant; tags: N-terminal GST; dsDNA, one strand shown
Chain of ELF4 (Q99607 whole entry): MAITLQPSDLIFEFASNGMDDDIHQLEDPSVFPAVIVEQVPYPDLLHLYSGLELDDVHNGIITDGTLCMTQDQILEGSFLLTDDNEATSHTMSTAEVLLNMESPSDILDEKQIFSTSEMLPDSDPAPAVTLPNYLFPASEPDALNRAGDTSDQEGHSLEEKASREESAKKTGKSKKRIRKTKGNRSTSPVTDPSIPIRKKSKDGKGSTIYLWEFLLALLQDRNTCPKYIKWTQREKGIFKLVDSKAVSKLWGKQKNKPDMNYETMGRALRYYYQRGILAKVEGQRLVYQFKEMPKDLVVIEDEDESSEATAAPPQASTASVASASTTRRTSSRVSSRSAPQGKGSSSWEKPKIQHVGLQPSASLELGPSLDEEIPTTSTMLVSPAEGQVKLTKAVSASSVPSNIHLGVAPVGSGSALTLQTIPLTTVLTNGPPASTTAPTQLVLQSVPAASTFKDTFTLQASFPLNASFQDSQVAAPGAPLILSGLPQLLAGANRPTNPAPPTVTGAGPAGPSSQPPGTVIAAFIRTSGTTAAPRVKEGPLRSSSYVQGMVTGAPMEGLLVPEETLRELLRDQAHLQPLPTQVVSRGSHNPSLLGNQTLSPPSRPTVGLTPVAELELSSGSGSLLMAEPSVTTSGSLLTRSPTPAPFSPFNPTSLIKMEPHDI
Outline: as §1

ELK4 = target: T3, ELK4 (Homo sapiens, UniProt P28324-2 1-405); conditions: protein: recombinant; tags: N-terminal GST; dsDNA, one strand shown
T3 sequence: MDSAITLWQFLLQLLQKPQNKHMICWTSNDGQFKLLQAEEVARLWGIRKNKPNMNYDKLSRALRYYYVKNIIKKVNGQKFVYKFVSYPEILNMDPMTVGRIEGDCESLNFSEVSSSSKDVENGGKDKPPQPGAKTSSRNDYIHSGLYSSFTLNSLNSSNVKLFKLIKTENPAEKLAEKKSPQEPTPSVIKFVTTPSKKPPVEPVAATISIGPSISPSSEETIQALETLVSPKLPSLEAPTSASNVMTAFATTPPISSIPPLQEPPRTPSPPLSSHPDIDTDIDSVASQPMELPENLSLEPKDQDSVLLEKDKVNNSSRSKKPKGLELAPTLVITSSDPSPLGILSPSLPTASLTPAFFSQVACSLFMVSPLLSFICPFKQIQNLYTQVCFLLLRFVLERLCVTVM
Outline: as §1

ETV2 = target: T4, ETV2 (Homo sapiens, UniProt O00321 1-342); conditions: protein: recombinant; tags: N-terminal GST; dsDNA, one strand shown
T4 sequence: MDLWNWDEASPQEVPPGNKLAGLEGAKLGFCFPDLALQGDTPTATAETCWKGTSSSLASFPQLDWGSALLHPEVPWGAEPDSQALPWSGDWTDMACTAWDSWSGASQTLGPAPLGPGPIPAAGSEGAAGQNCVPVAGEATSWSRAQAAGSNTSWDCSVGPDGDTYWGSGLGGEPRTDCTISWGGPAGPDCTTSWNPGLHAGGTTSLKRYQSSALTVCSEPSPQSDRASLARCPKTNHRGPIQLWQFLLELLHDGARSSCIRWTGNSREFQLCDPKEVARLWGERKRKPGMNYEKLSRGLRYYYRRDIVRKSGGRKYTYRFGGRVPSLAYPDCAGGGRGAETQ
Outline: as §1

ELF3 = target: T5, ELF3 (Homo sapiens, UniProt P78545 1-371); conditions: protein: recombinant; tags: N-terminal GST; dsDNA, one strand shown
T5 sequence: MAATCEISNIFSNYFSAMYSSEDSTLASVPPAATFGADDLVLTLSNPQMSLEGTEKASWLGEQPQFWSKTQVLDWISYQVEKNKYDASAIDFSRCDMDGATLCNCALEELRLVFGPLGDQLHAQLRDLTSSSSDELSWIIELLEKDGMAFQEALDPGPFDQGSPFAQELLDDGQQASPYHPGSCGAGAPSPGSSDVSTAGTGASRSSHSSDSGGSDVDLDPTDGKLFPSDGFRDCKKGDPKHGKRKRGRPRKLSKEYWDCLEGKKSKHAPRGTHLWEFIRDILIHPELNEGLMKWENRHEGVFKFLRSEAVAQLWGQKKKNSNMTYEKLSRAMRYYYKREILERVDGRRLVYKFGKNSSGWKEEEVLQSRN
Outline: as §1

CRX = CRX (Homo sapiens, UniProt O43186 1-299); conditions: protein: recombinant; tags: N-terminal GST; dsDNA, one strand shown
Chain of CRX (O43186 whole entry): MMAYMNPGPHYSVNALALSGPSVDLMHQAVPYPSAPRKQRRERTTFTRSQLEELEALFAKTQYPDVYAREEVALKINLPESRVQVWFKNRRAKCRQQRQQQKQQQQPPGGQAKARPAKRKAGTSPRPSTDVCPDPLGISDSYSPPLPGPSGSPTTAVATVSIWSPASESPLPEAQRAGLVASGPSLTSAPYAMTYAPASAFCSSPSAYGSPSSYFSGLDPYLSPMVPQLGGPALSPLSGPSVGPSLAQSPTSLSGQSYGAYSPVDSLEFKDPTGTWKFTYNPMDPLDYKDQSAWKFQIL
Outline: as §1

ETV1 = ETV1 (Homo sapiens, UniProt P50549 1-477); conditions: protein: recombinant; tags: N-terminal GST; dsDNA, one strand shown
Chain of ETV1 (P50549 whole entry): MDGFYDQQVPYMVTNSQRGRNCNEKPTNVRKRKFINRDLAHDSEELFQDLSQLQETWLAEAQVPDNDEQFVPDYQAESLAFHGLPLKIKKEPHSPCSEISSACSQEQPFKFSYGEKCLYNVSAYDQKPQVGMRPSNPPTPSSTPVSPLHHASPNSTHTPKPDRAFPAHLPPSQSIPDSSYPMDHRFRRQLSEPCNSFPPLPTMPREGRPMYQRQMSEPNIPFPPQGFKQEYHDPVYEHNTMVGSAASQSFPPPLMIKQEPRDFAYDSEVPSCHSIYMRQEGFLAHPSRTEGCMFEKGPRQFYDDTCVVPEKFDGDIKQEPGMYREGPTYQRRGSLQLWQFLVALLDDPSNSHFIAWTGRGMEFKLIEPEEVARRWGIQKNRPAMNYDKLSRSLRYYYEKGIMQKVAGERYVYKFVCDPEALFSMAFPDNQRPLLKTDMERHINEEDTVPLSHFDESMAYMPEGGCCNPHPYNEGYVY
Outline: as §1

ERF = target: T6, ERF (Homo sapiens, UniProt P50548 1-548); conditions: protein: recombinant; tags: N-terminal GST; dsDNA, one strand shown
T6 sequence: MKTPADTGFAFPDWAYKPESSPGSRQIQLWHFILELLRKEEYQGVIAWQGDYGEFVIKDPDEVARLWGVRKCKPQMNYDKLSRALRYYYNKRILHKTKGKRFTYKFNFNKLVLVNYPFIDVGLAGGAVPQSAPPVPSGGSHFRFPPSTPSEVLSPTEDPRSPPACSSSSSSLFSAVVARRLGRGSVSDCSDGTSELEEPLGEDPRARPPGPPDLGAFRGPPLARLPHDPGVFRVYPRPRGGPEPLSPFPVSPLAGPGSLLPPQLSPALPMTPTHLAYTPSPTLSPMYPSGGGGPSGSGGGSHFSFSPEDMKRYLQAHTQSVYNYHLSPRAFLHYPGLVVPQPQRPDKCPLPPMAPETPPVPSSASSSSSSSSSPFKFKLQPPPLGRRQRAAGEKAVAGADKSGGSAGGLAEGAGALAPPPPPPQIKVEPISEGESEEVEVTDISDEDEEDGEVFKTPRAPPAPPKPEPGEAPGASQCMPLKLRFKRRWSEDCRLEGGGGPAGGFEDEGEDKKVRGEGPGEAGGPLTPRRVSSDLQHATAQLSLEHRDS
Outline: as §1

ETV3L = target: T7, ETV3L (Homo sapiens, UniProt Q6ZN32 1-361); conditions: protein: recombinant; tags: N-terminal GST; dsDNA, one strand shown
T7 sequence: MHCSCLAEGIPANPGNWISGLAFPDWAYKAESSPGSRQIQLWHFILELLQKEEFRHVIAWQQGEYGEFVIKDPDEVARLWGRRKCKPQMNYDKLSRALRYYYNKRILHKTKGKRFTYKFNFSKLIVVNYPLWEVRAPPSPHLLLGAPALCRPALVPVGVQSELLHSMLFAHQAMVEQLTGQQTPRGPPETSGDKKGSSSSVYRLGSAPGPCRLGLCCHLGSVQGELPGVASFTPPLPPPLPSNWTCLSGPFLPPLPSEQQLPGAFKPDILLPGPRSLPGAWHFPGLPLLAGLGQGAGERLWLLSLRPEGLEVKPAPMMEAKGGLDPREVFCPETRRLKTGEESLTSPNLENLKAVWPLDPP
Outline: as §1

ETS2 = target: T8, ETS2 (Homo sapiens, UniProt P15036 1-469); conditions: protein: recombinant; tags: N-terminal GST; dsDNA, one strand shown
T8 sequence: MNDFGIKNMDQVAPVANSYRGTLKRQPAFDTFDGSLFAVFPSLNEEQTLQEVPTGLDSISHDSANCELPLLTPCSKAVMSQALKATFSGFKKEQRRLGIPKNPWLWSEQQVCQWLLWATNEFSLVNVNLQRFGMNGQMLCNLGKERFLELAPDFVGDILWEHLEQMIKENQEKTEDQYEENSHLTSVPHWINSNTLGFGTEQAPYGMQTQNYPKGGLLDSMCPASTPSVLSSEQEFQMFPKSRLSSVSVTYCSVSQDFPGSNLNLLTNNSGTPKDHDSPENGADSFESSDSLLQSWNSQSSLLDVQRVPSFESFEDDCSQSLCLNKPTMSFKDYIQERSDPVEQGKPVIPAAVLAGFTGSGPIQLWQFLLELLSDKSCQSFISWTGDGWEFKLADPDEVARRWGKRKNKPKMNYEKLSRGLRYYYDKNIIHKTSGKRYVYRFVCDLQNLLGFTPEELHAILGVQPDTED
Outline: as §1

SPDEF = target: T9, SPDEF (Homo sapiens, UniProt O95238 1-335); conditions: protein: recombinant; tags: N-terminal GST; dsDNA, one strand shown
T9 sequence: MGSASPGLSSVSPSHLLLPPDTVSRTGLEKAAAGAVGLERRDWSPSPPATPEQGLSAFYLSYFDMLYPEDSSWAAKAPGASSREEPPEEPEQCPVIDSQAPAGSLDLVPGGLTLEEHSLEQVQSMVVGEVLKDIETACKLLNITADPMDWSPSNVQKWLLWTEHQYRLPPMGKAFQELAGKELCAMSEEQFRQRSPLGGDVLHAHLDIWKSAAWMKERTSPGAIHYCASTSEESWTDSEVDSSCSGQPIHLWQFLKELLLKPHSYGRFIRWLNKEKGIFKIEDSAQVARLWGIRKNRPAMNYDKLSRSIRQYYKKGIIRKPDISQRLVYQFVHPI
Outline: as §1

ETV7 = target: T10, ETV7 (Homo sapiens, UniProt Q9Y603 1-341); conditions: protein: recombinant; tags: N-terminal GST; dsDNA, one strand shown
T10 sequence: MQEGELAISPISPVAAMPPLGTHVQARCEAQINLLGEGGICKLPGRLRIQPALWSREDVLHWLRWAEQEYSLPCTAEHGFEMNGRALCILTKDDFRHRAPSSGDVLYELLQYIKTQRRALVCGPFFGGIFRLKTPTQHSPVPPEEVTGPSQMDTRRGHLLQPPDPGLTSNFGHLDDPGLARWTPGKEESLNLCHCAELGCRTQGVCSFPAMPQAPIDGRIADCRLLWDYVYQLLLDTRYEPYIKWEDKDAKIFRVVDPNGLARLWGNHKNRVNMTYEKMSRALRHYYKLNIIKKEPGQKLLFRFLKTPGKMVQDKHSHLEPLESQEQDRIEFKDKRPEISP
Outline: as §1

ELF5 = target: T11, ELF5 (Homo sapiens, UniProt Q9UKW6-2 1-255); conditions: protein: recombinant; tags: N-terminal GST; dsDNA, one strand shown
T11 sequence: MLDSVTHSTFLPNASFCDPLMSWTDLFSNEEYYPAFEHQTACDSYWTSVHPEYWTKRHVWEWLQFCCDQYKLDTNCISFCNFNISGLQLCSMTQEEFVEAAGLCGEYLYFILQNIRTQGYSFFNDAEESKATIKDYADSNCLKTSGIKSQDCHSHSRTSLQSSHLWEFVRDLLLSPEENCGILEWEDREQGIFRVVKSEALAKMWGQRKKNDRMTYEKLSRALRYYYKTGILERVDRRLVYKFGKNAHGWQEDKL
Outline: as §1

ETV3 = target: T12, ETV3 (Homo sapiens, UniProt P41162-2 1-143); conditions: protein: recombinant; tags: N-terminal GST; dsDNA, one strand shown
T12 sequence: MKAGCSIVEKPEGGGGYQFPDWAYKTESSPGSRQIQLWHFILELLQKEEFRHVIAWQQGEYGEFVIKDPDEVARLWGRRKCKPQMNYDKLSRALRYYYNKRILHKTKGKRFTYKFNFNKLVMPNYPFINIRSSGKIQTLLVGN
Outline: as §1

ETV6 = ETV6 (Homo sapiens, UniProt P41212 1-452); conditions: protein: recombinant; tags: N-terminal GST; dsDNA, one strand shown
Chain of ETV6 (P41212 whole entry): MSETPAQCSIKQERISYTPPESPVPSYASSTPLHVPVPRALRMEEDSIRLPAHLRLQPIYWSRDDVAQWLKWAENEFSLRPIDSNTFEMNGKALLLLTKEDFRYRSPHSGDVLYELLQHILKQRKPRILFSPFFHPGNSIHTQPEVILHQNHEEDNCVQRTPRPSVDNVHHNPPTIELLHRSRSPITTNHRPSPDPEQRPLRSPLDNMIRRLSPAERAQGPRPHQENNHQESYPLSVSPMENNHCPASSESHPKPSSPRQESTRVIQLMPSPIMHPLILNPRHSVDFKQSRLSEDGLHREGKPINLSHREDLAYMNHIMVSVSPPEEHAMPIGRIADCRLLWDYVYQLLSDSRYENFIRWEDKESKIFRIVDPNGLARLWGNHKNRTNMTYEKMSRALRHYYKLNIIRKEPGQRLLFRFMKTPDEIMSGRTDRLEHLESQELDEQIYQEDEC
Outline: as §1

Question: CTCTCG was tested. Which binding signal (FEV) did it give?
Answer: The binding signal was 1.3 fold enrichment (6-mer frequency, TF over GST control).

Question: And the binding signal (ETV5)?
Answer: Its binding signal is 1.32 fold enrichment (6-mer frequency, TF over GST control).

Question: And the binding signal (HSF1)?
Answer: Its binding signal is 1.99 fold enrichment (6-mer frequency, TF over GST control).

Question: And the binding signal (SPIC)?
Answer: Its binding signal is 1.3 fold enrichment (6-mer frequency, TF over GST control).

Question: What about the binding signal (ELF4) of the same sequence?
Answer: The binding signal was 1.45 fold enrichment (6-mer frequency, TF over GST control).

Question: And the binding signal (ELK4)?
Answer: The binding signal was 1.41 fold enrichment (6-mer frequency, TF over GST control).

Question: What about the binding signal (ETV2) of the same sequence?
Answer: Its binding signal is 1.73 fold enrichment (6-mer frequency, TF over GST control).

Question: And the binding signal (ELF3)?
Answer: The binding signal was 1.65 fold enrichment (6-mer frequency, TF over GST control).

Question: What about the binding signal (CRX) of the same sequence?
Answer: The binding signal was 1.32 fold enrichment (6-mer frequency, TF over GST control).

Question: And the binding signal (ETV1)?
Answer: The binding signal was 1.47 fold enrichment (6-mer frequency, TF over GST control).

Question: What about the binding signal (ERF) of the same sequence?
Answer: The binding signal was 1.36 fold enrichment (6-mer frequency, TF over GST control).

Question: And the binding signal (ETV3L)?
Answer: The binding signal was 1.42 fold enrichment (6-mer frequency, TF over GST control).

Question: What about the binding signal (ETS2) of the same sequence?
Answer: The binding signal was 1.4 fold enrichment (6-mer frequency, TF over GST control).

Question: What about the binding signal (SPDEF) of the same sequence?
Answer: The binding signal was 1.16 fold enrichment (6-mer frequency, TF over GST control).

Question: What about the binding signal (ETV7) of the same sequence?
Answer: The binding signal was 1.25 fold enrichment (6-mer frequency, TF over GST control).

Question: What about the binding signal (ELF5) of the same sequence?
Answer: The binding signal was 1.34 fold enrichment (6-mer frequency, TF over GST control).

Question: What about the binding signal (ETV3) of the same sequence?
Answer: The binding signal was 1.35 fold enrichment (6-mer frequency, TF over GST control).

Question: What about the binding signal (ETV6) of the same sequence?
Answer: Its binding signal is 1.31 fold enrichment (6-mer frequency, TF over GST control).

— PMC7862700, “An all-to-all approach to the identification of sequence-specific readers for epigenetic DNA modifications on cytosine”
